Assay outcomes (PubChem BioAssay)
RAD54 branch: inhibitors of human RAD54 branch migration | Q92698 | inhibition, % at 10.4 µM | AID 602329 | 360,000 tested, 0.14% active | RAD54 Holliday junction branch migration, FAM/BHQ fluorescence;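 active = mean normalized replicate activity at least 40 and at least half of replicates scoring 40 or more; inconclusive = only one of the two criteria met; inactive = mean below 40 and under half of replicates reaching 40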;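 note: inhibitors cause a drop in the FAM fluorescence signal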
RAD52 inh: blocks human RAD52 DNA annealing; AID 651710; 360,000 tested, 0.46% active; recombinant RAD52 DNA annealing, FRET fluorescence; inhibition, % at 18.7 µM;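 active = every replicate showing at least 50% inhibition; inconclusive = mean inhibition at least 50% but not in every replicate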
MLL AF4-AF9 inh: blocks AF4 peptide binding to human AF9; P42568; AlphaScreen, biotin-AF4 peptide binding to FLAG-AF9; inhibition, % at 10 µM; 350,000 tested, 0.47% active; AID 651704;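 active = every replicate reaching a set inhibition limit, whatever the replicate mean, cut at about 25% in these data; inconclusive = mean inhibition reaches that limit but some replicates miss it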
INS-1E GSIS act: primary screen for activators of insulin secretion dependent on glucose, INS-1E cells, GLuc reporter luminescence; INS-1E GLuc reporter insulin secretion, 2-3 h; activation, % at 16.6 µM; 370,000 tested, 0.61% active; AID 743287;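 active = lowest replicate activation of at least 40%, so every replicate reaches that level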
ERAP1 inh: blocks human ERAP1 aminopeptidase activity; Q9NZ08; recombinant ERAP1, Leu-AMC fluorescence, 60 min; inhibition, % at 10.7 µM; 340,000 tested, 0.15% active;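 active = mean replicate inhibition of at least 30%, or all replicates individually reaching that 30% level; inactive = mean below 30% and not every replicate reaching it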
Target sequence (Q9NZ08 whole entry, looked up): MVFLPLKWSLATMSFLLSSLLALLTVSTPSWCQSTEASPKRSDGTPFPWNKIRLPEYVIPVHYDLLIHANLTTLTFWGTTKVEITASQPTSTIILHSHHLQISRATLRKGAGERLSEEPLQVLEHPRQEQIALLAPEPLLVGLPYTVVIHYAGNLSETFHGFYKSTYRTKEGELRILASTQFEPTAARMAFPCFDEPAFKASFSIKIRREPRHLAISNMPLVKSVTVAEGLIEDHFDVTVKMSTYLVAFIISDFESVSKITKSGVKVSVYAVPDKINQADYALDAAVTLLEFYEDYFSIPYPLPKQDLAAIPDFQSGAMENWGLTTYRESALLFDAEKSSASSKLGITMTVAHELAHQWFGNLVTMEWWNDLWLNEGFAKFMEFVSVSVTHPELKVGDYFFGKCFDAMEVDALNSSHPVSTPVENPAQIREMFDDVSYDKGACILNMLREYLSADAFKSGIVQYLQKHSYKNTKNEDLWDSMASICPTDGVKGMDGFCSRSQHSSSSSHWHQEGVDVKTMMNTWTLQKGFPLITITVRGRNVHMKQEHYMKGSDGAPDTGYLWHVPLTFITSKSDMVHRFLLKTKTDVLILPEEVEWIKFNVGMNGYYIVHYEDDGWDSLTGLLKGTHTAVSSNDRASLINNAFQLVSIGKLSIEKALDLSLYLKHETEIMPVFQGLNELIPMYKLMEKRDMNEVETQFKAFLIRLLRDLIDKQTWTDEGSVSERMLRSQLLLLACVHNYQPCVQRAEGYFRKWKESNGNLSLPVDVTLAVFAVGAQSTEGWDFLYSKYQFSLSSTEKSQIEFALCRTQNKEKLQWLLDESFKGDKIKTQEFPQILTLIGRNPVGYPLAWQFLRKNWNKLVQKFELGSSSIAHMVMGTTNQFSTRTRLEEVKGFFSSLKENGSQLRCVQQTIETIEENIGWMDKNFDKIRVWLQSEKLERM
PGC1a acetyl inh: lowers PGC1a acetylation signal in U2OS cells; 350,000 tested, 0.17% active; inhibition, % at 15.6 µM; AlphaScreen anti-acetyl-lysine; with virally co-expressed GCN5 acetyltransferase;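 active = every replicate shows inhibition of at least 40%; inconclusive = mean inhibition at least 40% but some replicate below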
A number is an active result; n = inactive; u = inconclusive; x = not tested or not shown; ! = a repeat was not active. An excerpt weighted towards active compounds, which were near 1.4% of everything screened.

SMILES	RAD54 branch	RAD52 inh	MLL AF4-AF9 inh	INS-1E GSIS act	ERAP1 inh	PGC1a acetyl inh
CC1(Cc2cc(Cl)ccc2C(F)(F)F)C(=O)Nc2cc(F)ccc21 (stereo not drawn)	n	x	x	x	x	x
O=C(Nc1ccc2oc(-c3ccccc3)nc2c1)c1ccc2c(c1)OCCO2	n	x	x	x	x	x
CCC(C)NC(=O)c1c(N)n(/N=C/c2ccccn2)c2nc3ccccc3nc12 (stereo not drawn)	n	n	x	x	n	n
CC(C)NC(=O)Nc1ccc2c(c1)C(=O)N([C@@H](C)CO)C[C@@H](C)[C@@H](CN(C)C(=O)CCC(F)(F)F)OCCCC[C@@H](C)O2	n	n	n	n	n	n
CCCCCCCCC(=O)O	n	x	x	x	x	65.6
CC(C)NC(=O)Nc1ccc2c(c1)CC(=O)N([C@H](C)CO)C[C@H](C)[C@@H](CN(C)Cc1ccc(C(F)(F)F)cc1)O2	n	n	n	n	n	n
Cc1nc2ccc(NC(=S)N3CCN(c4ccccn4)CC3)cc2nc1C	x	n	n	n	n	x
C[C@@H]1CCCCO[C@@H](CN(C)Cc2ccc3c(c2)OCO3)[C@H](C)CN([C@H](C)CO)C(=O)c2cc(NC(=O)Nc3ccc4c(c3)OCO4)ccc2O1	n	n	32	n	n	n
CCCN1[C@@H]2Cn3c(ccc(/C=C/c4ccccc4)c3=O)[C@H]1[C@@H](C(=O)NCc1ccccn1)[C@@H]2CO	n	n	n	n	n	x
Cc1cc(C)c(CSc2nnnn2-c2ccc(C(=O)O)cc2)c(C)c1	x	n	n	88.7	n	x
CNC[C@H]1Oc2ccc(N(C)C)cc2CC(=O)N([C@@H](C)CO)C[C@H]1C	n	n	n	n	n	n
COc1ccc(CN(C)C[C@@H]2OCCCC[C@H](C)Oc3ccc(NC(=O)Nc4ccc(C(F)(F)F)cc4)cc3C(=O)N([C@H](C)CO)C[C@@H]2C)cc1	n	52.8	n	n	n	n
Cc1ccc(NC(=O)C[C@H]2CC[C@H]3[C@@H](COc4ccc(NC(=O)C5CCCCC5)cc4C(=O)N3C)O2)cc1	x	n	x	n	x	x
COc1ccc2c3c(n(C)c2c1)[C@@H](CO)NCC31CCN(S(=O)(=O)c2cccc(C)c2)CC1	x	54	27	n	n	n
COc1ccccc1-c1cccc(-c2nc(C(=O)Nc3nccs3)cc3c2[C@@H](CCO)N(C(=O)CC2CC2)C3)c1	x	n	n	n	45	x
Cc1cccc(CSc2nnnn2-c2ccccc2)c1	x	x	x	n	x	n
O=C(O)c1ccccc1NS(=O)(=O)c1cccc(NS(=O)(=O)c2cc(Br)ccc2Br)c1	n	n	n	x	33	n
O=C(Cn1nc(CNc2ccc(Br)cc2)[n+]2c1CCCCC2)c1ccc([N+](=O)[O-])cc1	n	n	27.6	x	n	x
O=C(Cc1ccccn1)NCC[C@H]1CC[C@@H](NC(=O)Nc2ccc(C(F)(F)F)cc2)[C@@H](CO)O1	n	n	n	n	n	101.6
O=C(Nc1ccccc1C(=O)NCC1CCCO1)c1ccc(Cl)cc1 (stereo not drawn)	n	n	n	n	n	n
O=C(NCc1ccccc1)c1cc(-c2ccncc2)nc2ccccc12	n	n	n	n	n	n
S=C(NCCCN1CCOCC1)NCCCN1CCOCC1	n	n	n	n	n	n
COc1cccc(S(=O)(=O)N2C[C@@H]3N[C@H](C2)C3c2ccc(-c3cccc(C)c3)cc2)c1 (stereo partly drawn)	x	56.7!	n	n	n	n
COC(=O)C1=C(C)N(Cc2ccc(C(F)(F)F)cc2)C(=NCc2ccccc2C(F)(F)F)NC1c1ccc(C(F)(F)F)cc1 (stereo not drawn)	x	n	x	x	n	x
COc1cccc(CN2C[C@@H]3N[C@H](C2)C3c2ccc(-c3ccncc3)cc2)c1 (stereo partly drawn)	x	n	n	n	n	n
SMILES	RAD54 branch	RAD52 inh	MLL AF4-AF9 inh	INS-1E GSIS act	ERAP1 inh	PGC1a acetyl inh
COc1cccc(NC(=O)N2C[C@H](O)COC[C@H]3O[C@@H](CC(=O)NC4CCC4)CC[C@@H]32)c1	n	n	n	n	n	n
COc1ccc(/C=C(\CC(=O)O)c2nc3ccccc3s2)cc1O	n	n	n	n	n	x
Cc1cccn2cc(CNS(=O)(=O)c3ccc4ccccc4c3)nc12	n	n	n	65.4	n	n
CCC(=O)NC(c1cccs1)c1ccc2cccnc2c1O (stereo not drawn)	x	n	u	n	n	47.4
COc1ccc(Nc2ccc(OC)cc2)cc1	n	n	81.0	n	n	n
C[C@@H]1CN([C@H](C)CO)C(=O)c2ccccc2-c2ccccc2CO[C@@H]1CN(C)C(=O)Oc1ccccc1	x	x	x	n	x	x
N#Cc1c(-c2ccncc2)cc(-c2ccc(F)cc2)nc1N	n	n	n	49	n	n
CN(C)c1ccc2c(c1)[C@H]1C[C@H](CC(=O)NCCN3CCCCC3)O[C@@H](CO)[C@H]1O2	53	n	n	n	n	n
NCC[C@H]1CC[C@@H](NC(=O)CCN2CCCCC2)[C@H](CO)O1	n	n	59	n	n	n
O=c1c2sccc2n(Cc2cccc(F)c2)c(=O)n1-c1ccc(F)cc1	x	x	x	46	x	x
C/C(Cl)=C\Cn1c(N2CCCC2)nc2c1c(=O)n(C)c(=O)n2C	n	n	n	65	n	n
Cc1noc(C)c1S(=O)(=O)Nc1ccc2c(c1)C(=O)N([C@@H](C)CO)C[C@@H](C)[C@H](CN(C)S(=O)(=O)c1ccc(F)cc1)OCCCC[C@@H](C)O2	n	n	n	n	n	n
C/C=C/c1cnc2c(c1)C(=O)N([C@@H](C)CO)C[C@@H](C)[C@@H](CN(C)Cc1cccc(C(=O)O)c1)O2	x	x	x	n	x	n
Cc1ccc(S(=O)(=O)SCCCSS(=O)(=O)c2ccc(C)cc2)cc1	n	n	n	189	n	n
COc1ccc(NC(=O)N(C)C[C@H]2OCCCC[C@H](C)Oc3ccc(NC(=O)CCC(F)(F)F)cc3C(=O)N([C@H](C)CO)C[C@@H]2C)cc1	n	n	n	n	n	n
CN(C)CC(=O)Nc1ccc2c(c1)[C@H]1C[C@H](CC(=O)NCc3ccc(-c4ccccc4)cc3)O[C@H](CO)[C@H]1O2	n	62	n	n	n	n
COC(=O)C[C@H]1CC[C@@H]2[C@H](COC[C@@H](O)CN2S(=O)(=O)c2ccc(F)cc2)O1	n	n	n	n	x	n
O=C1C(=C(I)I)c2ccccc2-c2ccccc21	x	n	n	n	36	x
CC(C)c1ccc2oc(=O)cc(CN3CCCCC3)c2c1	n	n	n	44.0	n	n
C[C@@H]1CN([C@@H](C)CO)C(=O)c2cc(C#CCN(C)C)cnc2O[C@H]1CN(C)Cc1ccc(-c2ccccc2)cc1	n	n	34!	n	n	n
